Assay outcomes: PubChem BioAssay, several laboratories
This is a sample that favours compounds with a hit; in the whole collection about 4.9% have one here.
SKKanGAS inh – inhibitors of SKKanGAS S. pyogenes growth in kanamycin (SK-promoter or general growth effect). BacTiter-Glo, 6 h. inhibition, % at 7.5 µM. actives 1.3% (n = 300,000). AID 1662;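 active = mean replicate score, as percent of positive control median, at least 50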;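 also: strain carries kanamycin resistance gene driven by streptokinase promoter and grows in 40 µg/ml kanamycin; loss of luminescence reflects streptokinase promoter inhibition or plain growth inhibition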
tim23-1 inh – growth inhibitors of tim23-1 mutant yeast; inhibition, % at 20 µM; actives 1.3% (n = 330,000); S. cerevisiae tim23-1 growth, BacTiter-Glo luminescence, 24 h;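 active = growth inhibition of the mutant yeast at or above 50%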;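 also: temperature-sensitive mutant grown at 25 °C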
NALP3 yeast inh – inhibitors of NALP3 inflammasome in yeast; Yeast reconstituted NLRP3/ASC/caspase-1, beta-gal luminescence, 24 h; actives 0.39% (n = 330,000); inhibition, % at 10 µM;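 active = inhibition of 50% or more; inactive = inhibition below 50%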
NALP1 yeast inh – NALP1 inhibition; S. cerevisiae NALP1/ASC/caspase-1 growth, X-gal OD620, 72 h; actives 0.61% (n = 280,000); AID 2071; inhibition, % at 10 µM; in the data active = inhibition mostly above about 24%, no sharp cut-off; inactive = mostly below about 32%
tim10-1 inh – tim10-1 yeast growth inhibition; S. cerevisiae tim10-1 ts strain growth, BacTiter-Glo, 24 h; inhibition, % at 20 µM; actives 2.2% (n = 330,000);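 active = inhibition of at least 40%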;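 also: mutant grown at 25 °C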
TIM10 inh – growth inhibitors of TIM10 yeast strain. S. cerevisiae TIM10 strain growth, BacTiter-Glo luminescence, 24 h. inhibition, % at 10 µM. actives 1.4% (n = 330,000);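 active = inhibition of 40% or more at the single tested concentration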;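 also: wild-type TIM10 isogenic control strain grown at permissive 25 °C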
tim23-1 conf – tim23-1 yeast growth inhibition, confirmed; shares compounds with tim23-1 inh; S. cerevisiae tim23-1 growth, BacTiter-Glo luminescence, 24 h; inhibition, % at 20 µM; actives 83% (n = 4,400);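 active = inhibition above about 39% in either of two replicate wells at 20 µM, limit read from the data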;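 also: temperature-sensitive tim23-1 mutant grown at 25 °C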
Of the large screens only hits and unclear results are named; the others gave an inactive call (follow-up assays come after a bar, where shown).

COc1cccc(/C(C)=N/NS(=O)(=O)c2ccc(Cl)cc2)c1	none
COc1ccc(-c2n[nH]c(C)c2-c2cc(OC)ccc2O)cc1	none
O=C(c1cc(-c2ccc(O)cc2)on1)N1CCc2ccccc2C1	tim23-1 inh 72.4 | tim23-1 conf 56.1
COc1cccc2c1C(=O)c1c(O)c3c(c(O)c1C2=O)C[C@](O)(C(C)=O)C[C@H]3O[C@@H]1C[C@@H](N)[C@@H](O)[C@@H](C)O1	SKKanGAS inh 102.5, tim23-1 inh 51.2 (no result: NALP1 yeast inh) | tim23-1 conf 43.8
CN(C)S(=O)(=O)c1cccc(NC(=O)CN2C(=O)NC3(CCc4ccccc4C3)C2=O)c1 (configuration not stated)	none
CCc1ccc(S(=O)(=O)NCc2ccc(N3CCN(C)CC3)cc2)cc1	none
Fc1ccc(CNC(=S)Nc2ccc(Cl)cc2)cc1	none
COC(=O)CNC(=O)CSc1nc2sccc2c(=O)n1-c1ccccc1	none
O=C(N/N=C/c1cccs1)c1cc(-c2cccc3ccccc23)n[nH]1	tim23-1 inh 50.6 | tim23-1 conf 48.0
COc1ccc(NC(=S)NC(=O)/C=C/c2cccs2)cc1	none
COc1ccc(/C=C2\COc3ccccc3C2=O)c(OC)c1	tim23-1 inh 54.9 | tim23-1 conf 50.2
CN(CC(=O)Nc1ccc(Cl)c(C(F)(F)F)c1)C(=O)c1cn2ccccc2n1	none (no result: NALP1 yeast inh)
Cc1cc(C(=O)COC(=O)c2ccc(F)cc2F)c(C)n1C1CC1	none (no result: SKKanGAS inh, NALP1 yeast inh)
Cc1ccc(C(=O)NNC(=O)c2ccc(NC(=O)C(C)(C)C)cc2)cc1	none
O=C(Nc1cccc(F)c1)N1CC=C(c2ccc(Cl)cc2)CC1	tim23-1 inh 59.1, NALP1 yeast inh 39.0 | tim23-1 conf 72.1
CCCC(=O)NC(=S)Nc1cccc(C(C)=O)c1	none
CCN1C(=O)/C(=C/c2nc3ccccc3c(=O)n2-c2ccc(C)cc2)c2ccccc21	tim23-1 inh 51.9 | tim23-1 conf 40.7
O=C(NCCN1CCCCC1)c1ccc(F)cc1Cl	none (no result: NALP1 yeast inh)
O=C(NCCN1CCOCC1)c1ccc(Cl)c(S(=O)(=O)NCc2ccccc2)c1	none (no result: SKKanGAS inh, NALP1 yeast inh)
O=C(N/N=C\c1ccc(-c2ccccc2[N+](=O)[O-])o1)C1COc2ccccc2O1 (configuration not stated)	tim23-1 inh 75.7 | tim23-1 conf 52.6
Cc1cccc(N2CCc3c2nc2ccc(Br)cc2c3N)c1	tim23-1 inh 75.7 | tim23-1 conf 62.5
CCCCSC1=C(C#N)C(c2ccccc2C)CC(=O)N1 (configuration not stated)	tim23-1 inh 51 | tim23-1 conf 52
Cc1ccc2nc(-c3cccc(N)c3)oc2c1	none
Fc1cccc(CNc2ncnc3cc(Cl)ccc23)c1F	tim23-1 inh 60.2 | tim23-1 conf inactive
COc1cccc(NC(=O)CN(C)C(=O)CCN2C(=O)C3CC=CCC3C2=O)c1 (configuration not stated)	none (no result: SKKanGAS inh, NALP1 yeast inh)
c1ccc2[nH]c(-c3ccc4c(c3)OCO4)nc2c1	tim23-1 inh 77 (no result: NALP1 yeast inh) | tim23-1 conf 59
CCOc1ccc(N2C(=O)CC(N3CCOCC3)C2=O)cc1 (configuration not stated)	none
